From PubChem BioAssay
The source made the active and inactive calls.

Experiments:
[1] = small molecules captured by biotinylated probe aFSTL3 – biochemical, small-molecule microarray, fluorescence 635/667, stem cell growth factor project, primary screen (AID 1064); details: higher = more signal;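 also: measures binding of the biotinylated anti-FSTL3 antibody to printed compounds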
[2] = binders from COS7 lysate, DM2A8 probe, primary screen, torsin A project, cell lysate, small-molecule microarray, fluorescence 635/667 (AID 1065); details: higher = more signal, COS7 lysate expressing mutant human TOR1A
[3] = small molecules captured by biotinylated probe aFGF2 – biochemical, small-molecule microarray, fluorescence 635/667, stem cell growth factor project, primary screen (AID 1067); details: higher = more signal;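 also: measures binding of biotinylated aFGF2 protein to printed compounds on slides; z-score merges feature fluorescence and signal-to-noise across triplicate slides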
[4] = small molecules captured by biotinylated probe aFGF10 – biochemical, small-molecule microarray, fluorescence 635/667, stem cell growth factor project, primary screen (AID 1071); details: higher = more signal;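 also: score merges 667 nm spot intensity and signal to noise from triplicate slides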
[5] = target: Neurogenic locus notch homolog protein 2 (Homo sapiens) (UniProt Q04721); test: small molecules binding Notch2 protein – biochemical, small-molecule microarray, 635 nm fluorescence, stem cell growth factors, primary screen (AID 1073); details: higher = more signal
[6] = target: Pro-neuregulin-1, membrane-bound isoform (Homo sapiens) (UniProt Q02297); test: small molecules binding neuregulin-1 protein – biochemical, small-molecule microarray, fluorescence 635/667, psychiatric disease protein project, primary screen (AID 1075); details: NRG1 binding, 635 nm fluorescence, higher = more signal;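 also: score combines 667 nm spot fluorescence with signal to noise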
[7] = system: Neuregulin-1 EGF-like domain; test: small molecules binding NRG1 EGF domain – biochemical, small-molecule microarray, 635 nm fluorescence, primary screen (AID 1081); details: higher = more signal;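 also: binding of the protein to compounds printed on small-molecule microarray slides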
[8] = FRG1 expression reporter modulators in myotubes – cell-based, C2C12 myotubes, firefly/Renilla luciferase, luminescence, FRG1 inhibition for FSHD, primary screen (AID 1084); details: FRG1 promoter luciferase, higher = more signal, called active from +8 up or from −8 down
[9] = small molecules captured by biotinylated probe aFST – biochemical, small-molecule microarray, fluorescence 635/667, stem cell growth factor project, primary screen (AID 1086); details: higher = more signal;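 also: score merges 667 nm fluorescence with signal-to-noise of each printed compound spot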
[10] = binders of probe aHhip on microarray, primary screen, stem cell growth factor project, biochemical, small-molecule microarray, fluorescence 635/667 (AID 1087); details: higher = more signal;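 also: score merges spot fluorescence at 667nm with spot signal to noise ratio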

Sequence of Neurogenic locus notch homolog protein 2 (Homo sapiens) (Q04721 whole entry, looked up, canonical isoform): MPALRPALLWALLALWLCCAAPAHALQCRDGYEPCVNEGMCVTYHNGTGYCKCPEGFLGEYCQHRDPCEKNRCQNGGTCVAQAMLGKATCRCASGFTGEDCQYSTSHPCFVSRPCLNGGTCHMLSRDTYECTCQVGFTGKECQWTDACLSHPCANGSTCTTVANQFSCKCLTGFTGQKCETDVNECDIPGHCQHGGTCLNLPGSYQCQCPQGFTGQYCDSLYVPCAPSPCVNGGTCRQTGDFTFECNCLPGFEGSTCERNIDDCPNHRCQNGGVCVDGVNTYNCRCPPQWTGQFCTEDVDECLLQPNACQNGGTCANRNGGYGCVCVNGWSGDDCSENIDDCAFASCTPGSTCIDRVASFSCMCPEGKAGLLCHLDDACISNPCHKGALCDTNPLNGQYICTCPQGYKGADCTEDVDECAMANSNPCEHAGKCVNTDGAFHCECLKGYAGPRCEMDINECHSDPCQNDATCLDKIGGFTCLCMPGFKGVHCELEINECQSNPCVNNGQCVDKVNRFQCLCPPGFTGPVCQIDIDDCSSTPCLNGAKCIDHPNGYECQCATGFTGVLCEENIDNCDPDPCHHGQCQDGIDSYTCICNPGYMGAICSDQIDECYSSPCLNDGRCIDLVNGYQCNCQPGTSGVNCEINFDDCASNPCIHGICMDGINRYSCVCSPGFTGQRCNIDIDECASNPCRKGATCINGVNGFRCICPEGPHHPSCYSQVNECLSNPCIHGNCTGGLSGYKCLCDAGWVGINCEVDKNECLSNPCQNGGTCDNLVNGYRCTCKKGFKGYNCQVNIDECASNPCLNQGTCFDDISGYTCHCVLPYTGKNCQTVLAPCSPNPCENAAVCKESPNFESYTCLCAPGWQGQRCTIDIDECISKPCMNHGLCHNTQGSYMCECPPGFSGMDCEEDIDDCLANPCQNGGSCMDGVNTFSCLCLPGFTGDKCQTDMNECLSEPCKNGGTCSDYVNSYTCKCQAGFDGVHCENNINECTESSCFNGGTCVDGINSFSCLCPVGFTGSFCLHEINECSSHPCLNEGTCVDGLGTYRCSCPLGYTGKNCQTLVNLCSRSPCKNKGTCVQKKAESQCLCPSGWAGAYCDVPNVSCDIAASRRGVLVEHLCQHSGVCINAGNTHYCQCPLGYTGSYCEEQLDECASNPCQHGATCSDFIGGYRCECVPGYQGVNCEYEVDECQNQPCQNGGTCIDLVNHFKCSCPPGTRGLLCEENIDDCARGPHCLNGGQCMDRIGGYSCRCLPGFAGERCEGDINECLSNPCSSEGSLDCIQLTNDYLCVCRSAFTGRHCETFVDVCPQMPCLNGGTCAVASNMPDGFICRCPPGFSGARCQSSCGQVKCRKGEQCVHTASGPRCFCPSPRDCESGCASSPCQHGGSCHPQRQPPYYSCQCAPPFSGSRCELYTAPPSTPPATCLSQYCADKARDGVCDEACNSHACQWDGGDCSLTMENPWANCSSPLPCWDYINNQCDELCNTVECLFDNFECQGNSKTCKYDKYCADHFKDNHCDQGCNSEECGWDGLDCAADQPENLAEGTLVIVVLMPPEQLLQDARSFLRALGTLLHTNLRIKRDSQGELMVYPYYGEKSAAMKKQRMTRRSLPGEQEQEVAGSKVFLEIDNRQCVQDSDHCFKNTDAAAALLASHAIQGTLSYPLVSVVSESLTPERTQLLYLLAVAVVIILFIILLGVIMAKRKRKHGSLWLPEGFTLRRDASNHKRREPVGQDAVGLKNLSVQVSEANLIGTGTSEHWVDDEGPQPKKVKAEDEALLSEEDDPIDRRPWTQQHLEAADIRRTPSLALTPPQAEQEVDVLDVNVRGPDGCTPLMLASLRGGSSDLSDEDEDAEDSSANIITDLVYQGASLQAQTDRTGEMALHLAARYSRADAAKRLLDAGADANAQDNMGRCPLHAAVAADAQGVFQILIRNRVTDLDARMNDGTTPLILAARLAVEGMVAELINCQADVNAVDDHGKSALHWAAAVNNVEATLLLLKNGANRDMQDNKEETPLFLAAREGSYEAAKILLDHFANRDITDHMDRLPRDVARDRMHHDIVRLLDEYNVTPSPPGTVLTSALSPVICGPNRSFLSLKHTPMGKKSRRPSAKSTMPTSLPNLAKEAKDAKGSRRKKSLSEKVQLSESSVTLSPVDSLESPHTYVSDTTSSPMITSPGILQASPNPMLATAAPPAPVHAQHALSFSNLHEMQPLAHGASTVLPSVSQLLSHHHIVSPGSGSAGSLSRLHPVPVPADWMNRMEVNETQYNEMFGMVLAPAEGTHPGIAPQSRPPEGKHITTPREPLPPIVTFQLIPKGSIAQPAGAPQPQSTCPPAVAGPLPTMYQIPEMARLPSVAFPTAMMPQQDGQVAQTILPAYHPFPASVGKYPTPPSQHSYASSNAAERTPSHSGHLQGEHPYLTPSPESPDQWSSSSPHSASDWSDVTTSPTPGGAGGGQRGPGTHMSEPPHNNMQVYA
Sequence of Pro-neuregulin-1, membrane-bound isoform (Homo sapiens) (Q02297 whole entry, looked up, the tested form may be a part, canonical isoform): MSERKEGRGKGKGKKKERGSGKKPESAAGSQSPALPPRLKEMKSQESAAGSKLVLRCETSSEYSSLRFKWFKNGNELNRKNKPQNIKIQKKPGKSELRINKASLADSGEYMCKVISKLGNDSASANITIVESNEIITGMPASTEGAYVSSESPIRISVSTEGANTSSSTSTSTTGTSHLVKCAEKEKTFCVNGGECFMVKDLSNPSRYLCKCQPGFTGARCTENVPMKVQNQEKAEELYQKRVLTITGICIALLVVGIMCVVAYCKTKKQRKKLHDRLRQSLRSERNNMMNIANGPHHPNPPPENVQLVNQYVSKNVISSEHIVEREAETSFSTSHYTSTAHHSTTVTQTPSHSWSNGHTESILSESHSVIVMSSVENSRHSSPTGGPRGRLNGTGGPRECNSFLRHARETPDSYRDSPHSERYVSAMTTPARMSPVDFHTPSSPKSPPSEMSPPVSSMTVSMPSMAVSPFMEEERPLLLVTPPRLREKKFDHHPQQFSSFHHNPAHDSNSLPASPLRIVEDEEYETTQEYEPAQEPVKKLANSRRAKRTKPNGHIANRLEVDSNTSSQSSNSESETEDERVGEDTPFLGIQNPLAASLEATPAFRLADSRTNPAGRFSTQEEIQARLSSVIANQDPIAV

Row | Compound | composite z-score [1] | composite z-score [2] | composite z-score [3] | composite z-score [4] | composite z-score [5] | composite z-score [6] | composite z-score [7] | z-score [8] | composite z-score [9] | composite z-score [10]
1 | COc1ccc(O[C@@H]2[C@H](O)CO[C@H]2C=Cc2ccccc2)cc1 | -0.323 | 0.26 | -0.113 | 0.649 | -0.625 | 0.0515 | -0.839 | -1.39 (inactive) | -0.367 | -0.0994
2 | O=C(NN=C1C[C@@H](O)[C@@H](O)[C@@H]2[C@@H]3C(=O)N(C[C@@H]4CCCO4)C(=O)[C@@H]3CC[C@H]12)OCc1ccccc1 | 0.0589 | 0.349 | -0.118 | -0.0255 | -0.248 | -0.117 | -0.637 | -0.361 (inactive) | 0.556 | -0.0994
3 | CO[C@H](C1CCCCC1)[C@H](C)C=CCC(=O)OCCCc1ccccc1 | -0.13 | 0.216 | -0.155 | -0.104 | -0.163 | -0.137 | -0.647 | 0.567 (inactive) | -0.175 | -0.145
4 | COC(=O)CC=C[C@@H](C)[C@@H](C=NO[C@@H](C)c1cc(-c2c(C)cc(C)cc2C)no1)NS(=O)(=O)c1ccc(C)cc1 | 1.38 | -0.498 | -0.144 | -1.29 | -1.06 | -0.647 | -0.631 | 0.295 (inactive) | -0.176 | -0.236
5 | C=Cc1ccc([C@H]2N[C@H](C(=O)O)CC[C@@H]2C)cc1 | -0.372 | 0.056 | -0.156 | 0.145 | -0.226 | -0.284 | 0.564 | 1.35 (inactive) | -0.0301 | 0.0399
6 | C=COC[C@@H]1CN2[C@@H](CC[C@@H](C)[C@@H]2c2ccc(Br)cc2)C(=O)O1 | -0.154 | 0.436 | -0.158 | -0.134 | -0.898 | -0.0605 | 0.673 | 0.151 (inactive) | -0.171 | 0.643
7 | CC(CCN1CCCc2nc(C)c(C)cc21)=NO[C@@H](C)c1cc(-c2c(C)cc(C)cc2C)no1 | -0.34 | -0.685 | -0.0069 | 0.338 | 0.121 | 0.732 | 0.8 | -0.682 (inactive) | 0.0731 | -0.166
8 | CCOC(=O)NN=C1C[C@@H](O)[C@@H](O)[C@@H]2[C@@H]3C(=O)N([C@@H](C)c4ccccc4)C(=O)[C@@H]3CC[C@@H]12 | -0.291 | 2.08 | -0.0934 | 0.393 | 0.601 | -0.133 | 0.11 | 0.696 (inactive) | 0.517 | -0.0994
9 | CON=C1[C@H]2CCn3c(=O)n(-c4ccccc4)c(=O)n3[C@H]2[C@H](O)[C@@H]2O[C@H]12 | -0.39 | 0.135 | -0.0533 | 0.383 | 0.41 | 0.0959 | 0.561 | -1.17 (inactive) | 0.17 | -0.199
10 | C[C@H](ON=C1[C@H]2CCn3c(=O)n(-c4ccccc4)c(=O)n3[C@H]2[C@H](O)[C@@H]2O[C@H]12)c1cn([C@H](CO)Cc2ccccc2)nn1 | -0.317 | 0.386 | -0.0189 | 0.347 | 0.862 | -0.0139 | 0.764 | 0.68 (inactive) | 0.138 | 1.13
11 | C#CCCCON=C1C[C@@H](O)[C@@H](O)[C@@H]2[C@@H]3C(=O)N(c4cccc(Oc5ccccc5)c4)C(=O)[C@@H]3CC[C@H]12 | -0.2 | 0.744 | -0.129 | -0.264 | -0.87 | 0.248 | 0.425 | 1.2 (inactive) | -0.464 | -0.0193
12 | CC(CCN1CCCCc2nc(C)c(C)cc21)=NOC[C@@H](C)[C@H](OCc1ccccc1)C(C)C | -0.443 | -0.548 | -0.29 | -0.776 | -1.38 | -0.559 | -0.545 | -0.688 (inactive) | -2.12 | -0.0423
